This passage reports binding signal results from publication PMC7862700, “An all-to-all approach to the identification of sequence-specific readers for epigenetic DNA modifications on cytosine”.

Assay in all cases: DAPPL (digital affinity profiling via proximity ligation, sequencing); 10 mM Tris-HCl pH 7.5, 50 mM NaCl, 1 mM DTT, 4% glycerol, room temperature, 30 min; GST-TFs on glutathione beads, 16-mer random dsDNA library, 0.1% formaldehyde crosslink after washing; high values mean tight binding
What all share (conditions): protein: recombinant; tags: N-terminal GST; dsDNA, one strand shown

One assay concerns the target T1, FLI1 (Homo sapiens, UniProt Q01543 1-452).
T1 sequence: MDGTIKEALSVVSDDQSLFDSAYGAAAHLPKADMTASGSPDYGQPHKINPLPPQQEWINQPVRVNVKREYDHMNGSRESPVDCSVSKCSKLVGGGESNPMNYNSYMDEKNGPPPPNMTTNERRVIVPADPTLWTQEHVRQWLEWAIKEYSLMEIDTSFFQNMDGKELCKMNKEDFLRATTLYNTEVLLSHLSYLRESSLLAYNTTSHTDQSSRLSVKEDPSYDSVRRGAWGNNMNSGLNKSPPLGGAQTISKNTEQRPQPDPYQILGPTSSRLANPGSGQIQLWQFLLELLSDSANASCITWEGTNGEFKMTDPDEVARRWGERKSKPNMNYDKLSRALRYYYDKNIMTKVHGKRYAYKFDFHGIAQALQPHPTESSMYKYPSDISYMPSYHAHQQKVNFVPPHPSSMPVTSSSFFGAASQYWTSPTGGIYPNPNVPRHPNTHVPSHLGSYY
In a few lines: (§1)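 Each value of binding signal is a hexamer's read frequency for a factor divided by the same hexamer's frequency in the tag-only sample. Barcoded, bead-captured GST fusions of human transcription factors made in yeast were pooled with that sample and incubated with 200 nmole of a random double-stranded 16-mer DNA library in Tris/NaCl/DTT/glycerol buffer at room temperature for 30 min. Washing, 0.1% formaldehyde crosslinking, proximity ligation, PCR and Illumina NextSeq500 sequencing followed.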

For a further assay, the target named is T2, ELK1 (Homo sapiens, UniProt P19419 1-428).
T2 sequence: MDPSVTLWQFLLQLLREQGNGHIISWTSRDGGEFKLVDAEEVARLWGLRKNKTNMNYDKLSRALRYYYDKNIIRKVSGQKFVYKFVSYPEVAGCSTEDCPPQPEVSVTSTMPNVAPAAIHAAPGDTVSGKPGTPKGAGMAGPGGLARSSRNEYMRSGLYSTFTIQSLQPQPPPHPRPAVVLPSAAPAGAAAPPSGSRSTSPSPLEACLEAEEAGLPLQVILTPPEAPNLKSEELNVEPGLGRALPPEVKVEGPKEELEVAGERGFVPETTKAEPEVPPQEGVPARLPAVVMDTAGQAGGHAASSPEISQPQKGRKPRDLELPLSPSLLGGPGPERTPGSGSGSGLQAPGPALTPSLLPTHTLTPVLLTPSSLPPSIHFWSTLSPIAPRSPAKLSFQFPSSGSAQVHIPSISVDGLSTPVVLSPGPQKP
In a few lines:
as §1

In a further assay the target is T3, GABPA (Homo sapiens, UniProt Q06546 1-454).
T3 sequence: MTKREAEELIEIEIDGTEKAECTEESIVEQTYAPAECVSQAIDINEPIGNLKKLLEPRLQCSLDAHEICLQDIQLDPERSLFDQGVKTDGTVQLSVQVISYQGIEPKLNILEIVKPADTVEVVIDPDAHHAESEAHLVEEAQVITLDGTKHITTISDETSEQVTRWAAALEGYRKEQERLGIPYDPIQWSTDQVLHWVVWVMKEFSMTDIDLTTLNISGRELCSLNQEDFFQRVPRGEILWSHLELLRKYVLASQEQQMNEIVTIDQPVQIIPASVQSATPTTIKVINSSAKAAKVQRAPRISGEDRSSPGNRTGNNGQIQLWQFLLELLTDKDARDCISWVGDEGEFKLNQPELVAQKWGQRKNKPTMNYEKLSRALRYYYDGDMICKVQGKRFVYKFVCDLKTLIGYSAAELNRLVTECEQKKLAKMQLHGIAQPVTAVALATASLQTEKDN
In a few lines:
as §1

The target in a further assay is T4, ELK4 (Homo sapiens, UniProt P28324-2 1-405).
T4 sequence: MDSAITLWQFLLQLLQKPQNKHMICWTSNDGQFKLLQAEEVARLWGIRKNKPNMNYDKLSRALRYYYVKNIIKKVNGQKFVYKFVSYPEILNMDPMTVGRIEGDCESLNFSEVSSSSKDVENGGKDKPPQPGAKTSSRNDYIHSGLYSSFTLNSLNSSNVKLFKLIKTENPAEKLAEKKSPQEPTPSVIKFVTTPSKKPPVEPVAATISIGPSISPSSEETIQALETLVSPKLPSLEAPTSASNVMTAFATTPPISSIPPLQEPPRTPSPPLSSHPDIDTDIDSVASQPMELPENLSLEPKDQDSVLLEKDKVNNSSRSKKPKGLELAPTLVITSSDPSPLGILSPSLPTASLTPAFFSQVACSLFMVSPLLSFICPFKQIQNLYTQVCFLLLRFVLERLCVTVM
In a few lines:
as §1

The next assay deals with T5, ERF (Homo sapiens, UniProt P50548 1-548).
T5 sequence: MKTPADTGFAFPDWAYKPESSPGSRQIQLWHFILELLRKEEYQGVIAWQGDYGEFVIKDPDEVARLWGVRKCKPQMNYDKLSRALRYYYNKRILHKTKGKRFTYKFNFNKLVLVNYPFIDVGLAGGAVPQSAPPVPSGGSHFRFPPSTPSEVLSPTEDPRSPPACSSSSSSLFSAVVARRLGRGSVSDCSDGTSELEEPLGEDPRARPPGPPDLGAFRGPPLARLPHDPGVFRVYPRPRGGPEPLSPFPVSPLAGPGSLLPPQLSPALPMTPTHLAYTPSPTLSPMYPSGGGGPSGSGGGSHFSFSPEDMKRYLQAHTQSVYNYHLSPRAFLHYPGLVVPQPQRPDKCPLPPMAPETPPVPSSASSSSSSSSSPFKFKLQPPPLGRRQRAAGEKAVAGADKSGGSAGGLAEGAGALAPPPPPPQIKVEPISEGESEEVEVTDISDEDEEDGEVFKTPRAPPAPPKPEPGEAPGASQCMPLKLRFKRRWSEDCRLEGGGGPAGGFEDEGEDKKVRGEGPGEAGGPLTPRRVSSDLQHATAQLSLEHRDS
In a few lines: as §1

In a further assay the target is T6, ETV3L (Homo sapiens, UniProt Q6ZN32 1-361).
T6 sequence: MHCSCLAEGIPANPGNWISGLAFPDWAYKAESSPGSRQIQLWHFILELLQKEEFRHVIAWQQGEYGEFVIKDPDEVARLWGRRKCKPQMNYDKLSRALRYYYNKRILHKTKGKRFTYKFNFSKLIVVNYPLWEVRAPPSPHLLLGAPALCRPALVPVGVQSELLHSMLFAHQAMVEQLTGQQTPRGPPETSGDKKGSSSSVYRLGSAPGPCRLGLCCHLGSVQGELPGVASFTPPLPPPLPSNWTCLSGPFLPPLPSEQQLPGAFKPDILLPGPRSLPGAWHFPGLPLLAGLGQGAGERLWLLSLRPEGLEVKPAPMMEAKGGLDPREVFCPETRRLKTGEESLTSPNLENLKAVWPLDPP
In a few lines:
as §1

A further assay deals with T7, ETV7 (Homo sapiens, UniProt Q9Y603 1-341).
T7 sequence: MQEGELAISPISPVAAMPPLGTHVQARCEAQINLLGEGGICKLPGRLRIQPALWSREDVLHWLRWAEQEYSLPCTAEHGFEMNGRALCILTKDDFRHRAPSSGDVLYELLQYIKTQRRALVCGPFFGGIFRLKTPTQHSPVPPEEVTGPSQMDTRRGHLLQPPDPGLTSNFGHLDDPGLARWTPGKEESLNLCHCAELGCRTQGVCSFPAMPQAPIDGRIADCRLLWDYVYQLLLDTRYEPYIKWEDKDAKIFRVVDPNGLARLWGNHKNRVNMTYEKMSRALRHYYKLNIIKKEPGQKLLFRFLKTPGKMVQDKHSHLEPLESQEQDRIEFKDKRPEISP
In a few lines: as §1

The target in the next assay is SPIB (Homo sapiens, UniProt Q01892 1-262). In a few lines:
as §1

Another assay concerns the target T8, ELK3 (Homo sapiens, UniProt P41970 1-407).
T8 sequence: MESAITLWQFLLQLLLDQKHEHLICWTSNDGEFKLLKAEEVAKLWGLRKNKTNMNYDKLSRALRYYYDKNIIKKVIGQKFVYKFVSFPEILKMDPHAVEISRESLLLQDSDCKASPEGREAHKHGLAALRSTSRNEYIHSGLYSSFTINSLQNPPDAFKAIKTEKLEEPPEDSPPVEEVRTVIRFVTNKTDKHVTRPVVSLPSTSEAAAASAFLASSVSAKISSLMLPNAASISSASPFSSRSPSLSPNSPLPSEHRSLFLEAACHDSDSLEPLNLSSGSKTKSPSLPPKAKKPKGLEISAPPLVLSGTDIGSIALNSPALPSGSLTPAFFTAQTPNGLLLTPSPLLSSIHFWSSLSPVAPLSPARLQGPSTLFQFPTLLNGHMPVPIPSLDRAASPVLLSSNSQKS
In a few lines: as §1

Another assay concerns the target T9, ETV2 (Homo sapiens, UniProt O00321 1-342).
T9 sequence: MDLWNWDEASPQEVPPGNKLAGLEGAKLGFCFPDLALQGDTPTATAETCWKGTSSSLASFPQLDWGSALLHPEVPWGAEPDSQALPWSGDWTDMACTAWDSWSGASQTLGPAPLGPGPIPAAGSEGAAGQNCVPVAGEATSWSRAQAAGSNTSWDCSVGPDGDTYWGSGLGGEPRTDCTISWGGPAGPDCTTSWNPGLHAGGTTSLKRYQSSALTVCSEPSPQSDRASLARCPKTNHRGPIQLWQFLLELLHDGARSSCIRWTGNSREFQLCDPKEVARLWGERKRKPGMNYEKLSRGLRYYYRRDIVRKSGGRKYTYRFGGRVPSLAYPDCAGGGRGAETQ
In a few lines: as §1

The target in another assay is ETV1 (Homo sapiens, UniProt P50549 1-477). In a few lines:
as §1

For the next assay, the target named is ETV6 (Homo sapiens, UniProt P41212 1-452). In a few lines:
as §1

Chain of ETV1 (P50549 whole entry): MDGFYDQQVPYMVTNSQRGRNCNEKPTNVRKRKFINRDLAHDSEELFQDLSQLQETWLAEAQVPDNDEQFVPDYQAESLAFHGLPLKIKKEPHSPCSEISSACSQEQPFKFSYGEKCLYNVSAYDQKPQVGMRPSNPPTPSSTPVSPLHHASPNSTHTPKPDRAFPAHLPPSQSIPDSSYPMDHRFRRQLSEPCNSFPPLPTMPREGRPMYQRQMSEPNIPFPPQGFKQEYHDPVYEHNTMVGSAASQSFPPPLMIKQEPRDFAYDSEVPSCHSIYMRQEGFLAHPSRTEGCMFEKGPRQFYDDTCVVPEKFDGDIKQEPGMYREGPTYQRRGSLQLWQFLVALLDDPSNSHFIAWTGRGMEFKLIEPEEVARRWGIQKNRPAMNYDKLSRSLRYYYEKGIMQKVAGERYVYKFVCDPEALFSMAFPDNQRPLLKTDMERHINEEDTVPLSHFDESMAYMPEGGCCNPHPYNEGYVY
Chain of ETV6 (P41212 whole entry): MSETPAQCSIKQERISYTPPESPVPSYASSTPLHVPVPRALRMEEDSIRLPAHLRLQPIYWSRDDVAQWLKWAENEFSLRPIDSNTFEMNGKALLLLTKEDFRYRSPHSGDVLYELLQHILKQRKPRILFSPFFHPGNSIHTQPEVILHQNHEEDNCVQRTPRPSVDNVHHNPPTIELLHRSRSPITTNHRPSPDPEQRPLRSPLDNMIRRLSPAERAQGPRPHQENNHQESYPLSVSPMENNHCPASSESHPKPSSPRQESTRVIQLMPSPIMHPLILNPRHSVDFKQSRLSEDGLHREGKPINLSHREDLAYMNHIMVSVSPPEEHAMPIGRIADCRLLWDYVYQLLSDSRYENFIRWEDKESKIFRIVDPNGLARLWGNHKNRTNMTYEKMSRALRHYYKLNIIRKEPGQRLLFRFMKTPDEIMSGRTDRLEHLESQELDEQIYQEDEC
Chain of SPIB (Q01892 whole entry): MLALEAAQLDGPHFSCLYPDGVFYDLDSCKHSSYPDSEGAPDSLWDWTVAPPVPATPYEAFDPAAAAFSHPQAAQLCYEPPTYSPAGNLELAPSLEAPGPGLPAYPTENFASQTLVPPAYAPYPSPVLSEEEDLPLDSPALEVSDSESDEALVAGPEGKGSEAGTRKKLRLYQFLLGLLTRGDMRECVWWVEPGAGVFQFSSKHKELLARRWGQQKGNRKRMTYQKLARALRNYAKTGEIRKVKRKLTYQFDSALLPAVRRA

Take CATTGA: the binding signal was 1.06 fold enrichment (6-mer frequency, TF over GST control) in the assay with FLI1; 1.05 fold enrichment (6-mer frequency, TF over GST control) with ELK1; 1 fold enrichment (6-mer frequency, TF over GST control) with GABPA; 1.11 fold enrichment (6-mer frequency, TF over GST control) with ELK4; 1 fold enrichment (6-mer frequency, TF over GST control) in the assay with ERF; 1.01 fold enrichment (6-mer frequency, TF over GST control) with ETV3L. In the assay with ETV7, the binding signal was 1.01 fold enrichment (6-mer frequency, TF over GST control).

Take GGTCTG: the binding signal with FLI1 was 1.03 fold enrichment (6-mer frequency, TF over GST control); in the assay with ELK1, 1.11 fold enrichment (6-mer frequency, TF over GST control); with GABPA it was 1.02 fold enrichment (6-mer frequency, TF over GST control); with SPIB, 1 fold enrichment (6-mer frequency, TF over GST control); with ELK3, 1.03 fold enrichment (6-mer frequency, TF over GST control); with ELK4, 1.07 fold enrichment (6-mer frequency, TF over GST control). Besides, the binding signal was 1.07 fold enrichment (6-mer frequency, TF over GST control) with ETV2; 1.07 fold enrichment (6-mer frequency, TF over GST control) with ETV1; 1.09 fold enrichment (6-mer frequency, TF over GST control) with ERF; 1.02 fold enrichment (6-mer frequency, TF over GST control) with ETV6.
